In the assay the target is Albumin (Bos taurus) (UniProt P02769). The experiment in a line: bovine serum albumin binders on microarray, profiling panel, artefact control for SMM control protein annotation, biochemical, small-molecule microarray, Alexa647 label, 635/667 nm fluorescence (AID 1118).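 Also: score merges 667 nm emission intensity and signal-to-noise per printed compound spot.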 Conditions: BSA-A647 binding, fluorescence 635 nm, higher = more signal.
Sequence of Albumin (Bos taurus) (P02769 whole entry, looked up): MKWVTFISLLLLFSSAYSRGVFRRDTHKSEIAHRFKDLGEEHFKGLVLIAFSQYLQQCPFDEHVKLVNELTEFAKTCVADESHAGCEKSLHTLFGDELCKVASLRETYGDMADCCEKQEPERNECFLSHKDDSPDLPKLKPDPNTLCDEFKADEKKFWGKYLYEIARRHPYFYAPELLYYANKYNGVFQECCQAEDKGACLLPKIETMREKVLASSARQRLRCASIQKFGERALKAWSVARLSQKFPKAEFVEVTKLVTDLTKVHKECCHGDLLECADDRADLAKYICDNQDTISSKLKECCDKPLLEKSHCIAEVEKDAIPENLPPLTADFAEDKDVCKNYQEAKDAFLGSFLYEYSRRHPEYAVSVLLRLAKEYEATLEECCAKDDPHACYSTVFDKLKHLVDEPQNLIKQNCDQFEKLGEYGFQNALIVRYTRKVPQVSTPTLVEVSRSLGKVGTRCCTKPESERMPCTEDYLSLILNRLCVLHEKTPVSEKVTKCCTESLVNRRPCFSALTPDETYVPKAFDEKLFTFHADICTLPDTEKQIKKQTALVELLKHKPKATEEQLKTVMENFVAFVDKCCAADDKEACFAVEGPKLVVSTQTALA
In turn, `C=CCNC(=O)[C@H]1[C@@H]2C(=O)O[C@@H](c3ccccc3)[C@@H](c3ccccc3)N2[C@@H](c2ccc(O)cc2)[C@]12C(=O)Nc1ccc(C#CC3=CCCCC3)cc12` displayed a composite z-score of 0.135.
The figure for `COC(=O)[C@@]1(Cc2ccccc2)[C@H]2c3cc(C(=O)N4CCCC4)n(Cc4ccc(C(F)(F)F)nc4)c3C[C@H]2CN1C(=O)c1ccccc1` is 0.958; for `O=C1OCCC/C=C\[C@H]2OC34C=CCN(Cc5ccccc5)C(=O)[C@H]3N(CCCCCO)C(=O)[C@@H]4C12` (stereo partly specified) it is 0.499.
In turn, `CN(C)CCCNC(=O)[C@@]1(Cc2ccccc2I)c2ccccc2C(=O)N(Cc2ccccc2)[C@H]1c1ccc(CO)cc1` had a composite z-score of -0.6.
The compound `COC(=O)c1c(CC[C@@H](CO)NC(=O)N[C@@H](Cc2ccccc2)Cn2cc(-c3cncn3C)nn2)oc(C(C)=O)c1C(=O)OC` displayed a composite z-score of 0.979.
For `CC(c1ccccc1)C(O)C1C=CC2C(=O)N(c3ccccc3)C(=O)C2N1Nc1ccc(C#N)cc1` (stereo unspecified) the value was 0.976; for `CC(=O)c1ccc(C(O)C2C=CC3C(=O)N(C)C(=O)C3N2NC(=O)OC(C)(C)C)cc1` (stereo unspecified), 1; for `C=CCC(OC(C)=O)[C@@H]1[C@@H](N(Cc2ccc(-c3ccccc3)cc2)C(=O)c2cccc3ccccc23)c2cc(OCCCO)ccc2N1C(=O)c1ccc2ccccc2c1` (stereo partly specified), 0.002.
The compound `COC(=O)[C@@H]1N=C(c2ccc(OCCCO)cc2)O[C@@H]1c1ccccc1CN=[N+]=[N-]` registered a composite z-score of 0.273.
`CCOC(=O)C1=CC[C@@H](c2ccccc2)N(S(=O)(=O)c2ccc(C)cc2)[C@H]1C#N`: the composite z-score worked out at 0.721.
Take `CC#CCO[Si](C#CCCCCCC)(C(C)C)C(C)C`: the composite z-score was -0.611.

Values taken from PubChem BioAssay.
